Where “and” joins values, the source holds several entries; their conditions need not be identical. Identical values can stand only once.

In one assay the test system is Proto-oncogene tyrosine-protein kinase receptor Ret (Homo sapiens), P07949 [V804L]. As to conditions: at 1 µM.
Chain of Proto-oncogene tyrosine-protein kinase receptor Ret (Homo sapiens), P07949 [V804L] (P07949 whole entry V804L): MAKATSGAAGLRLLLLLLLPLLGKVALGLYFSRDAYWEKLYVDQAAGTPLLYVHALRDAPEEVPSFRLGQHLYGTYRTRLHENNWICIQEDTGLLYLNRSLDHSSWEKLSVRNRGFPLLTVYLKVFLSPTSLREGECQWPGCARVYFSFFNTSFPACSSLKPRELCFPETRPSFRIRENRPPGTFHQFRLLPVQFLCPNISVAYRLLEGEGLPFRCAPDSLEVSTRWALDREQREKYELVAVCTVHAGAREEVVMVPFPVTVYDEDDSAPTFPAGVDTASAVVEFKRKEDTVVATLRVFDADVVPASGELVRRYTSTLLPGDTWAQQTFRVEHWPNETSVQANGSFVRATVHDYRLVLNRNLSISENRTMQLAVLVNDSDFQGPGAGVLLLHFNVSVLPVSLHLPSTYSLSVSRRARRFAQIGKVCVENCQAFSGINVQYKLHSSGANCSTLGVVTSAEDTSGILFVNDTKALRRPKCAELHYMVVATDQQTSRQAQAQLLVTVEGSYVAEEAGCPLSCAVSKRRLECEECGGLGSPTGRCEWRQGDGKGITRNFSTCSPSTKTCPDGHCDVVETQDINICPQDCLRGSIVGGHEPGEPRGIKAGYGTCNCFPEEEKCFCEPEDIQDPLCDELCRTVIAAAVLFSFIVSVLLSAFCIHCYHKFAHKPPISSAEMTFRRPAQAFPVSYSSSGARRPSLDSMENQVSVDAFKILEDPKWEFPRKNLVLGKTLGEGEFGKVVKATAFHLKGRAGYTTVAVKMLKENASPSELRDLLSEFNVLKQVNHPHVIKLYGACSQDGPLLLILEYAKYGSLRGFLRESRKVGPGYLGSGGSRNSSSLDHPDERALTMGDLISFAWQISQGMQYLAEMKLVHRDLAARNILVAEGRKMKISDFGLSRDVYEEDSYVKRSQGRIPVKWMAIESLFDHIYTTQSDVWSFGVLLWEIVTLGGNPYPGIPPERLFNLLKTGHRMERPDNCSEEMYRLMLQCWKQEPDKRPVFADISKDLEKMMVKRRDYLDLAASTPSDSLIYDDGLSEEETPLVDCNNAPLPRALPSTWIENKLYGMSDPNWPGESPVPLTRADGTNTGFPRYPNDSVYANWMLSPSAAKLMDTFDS
The compound `N#Cc1cccc(Nc2ncc(-c3ccccc3)o2)c1` yielded an inhibition of 14.4%.

The compound `N#Cc1ccc2c(-c3ccnc(NC4CC4)n3)c(-c3ccc(F)cc3)nn2c1` yielded an inhibition of 2.65%.

Consider `CNC(=O)c1sc(-n2cnc3cc(OC)c(OC)cc32)cc1OCc1ccccc1C(F)(F)F`, for which the inhibition was found to be 11.4%.

The test system of the next assay is Proto-oncogene tyrosine-protein kinase receptor Ret (Homo sapiens), P07949 [Y791F]. Conditions: at 0.1 µM.
Chain of Proto-oncogene tyrosine-protein kinase receptor Ret (Homo sapiens), P07949 [Y791F] (P07949 whole entry Y791F): as the sequence (P07949 whole entry V804L) above, with Y791F, L804V counted along it
The compound `COc1ccc(Nc2ncc(-c3ccccc3)o2)cc1OC` showed an inhibition of 6.85%.

In turn, `CCS(=O)(=O)c1ccc(OC)c(Nc2ncc(-c3cccc(C(C)=O)c3)o2)c1` displayed an inhibition of 6.91%.

Compound `CS(=O)(=O)Nc1ccc(-c2ccc3c(NC(=O)C4CC4)n[nH]c3c2)cc1` gave an inhibition of 6.88%. Compound `CS(=O)(=O)CCNCc1ccoc1-c1ccc2ncnc(Nc3ccc(OCc4ccccc4)cc3)c2c1` gave an inhibition of 4.19%.

Compound `NS(=O)(=O)c1ccc(N/N=C2\C(=O)Nc3ccc(C(=O)NCc4ccncc4)cc32)cc1` registered an inhibition of 10.6%. Turning to `CN1CCC(C(=O)Nc2n[nH]c3nc(-c4ccc(O)cc4)c(Br)cc23)CC1`, the inhibition is 4.94% and 4.6%. For `CN1CCN(Cc2ccc(-c3cc4ncnc(Nc5ccc(OCc6cccc(F)c6)c(Cl)c5)c4s3)o2)CC1`, the inhibition was 4.88% and 3.59%. With `COc1cc2c(cc1Nc1nc(Nc3cccc(F)c3C(N)=O)c3cc[nH]c3n1)N(C(=O)CN1CCN(C(C)C)CC1)CC2`, the inhibition was 1.11%. In turn, `COc1cccc(-n2ncc3c(N/N=C/c4ccc(C(=O)NCCN(C)C)cc4)ncnc32)c1` had an inhibition of 37.3%. Regarding `CN(c1ccc(NC(=O)NCCN2CCOCC2)cc1)c1ccnc(Nc2ccc(CS(C)(=O)=O)cc2)n1`, the inhibition came to 29.1%. On the same count and under the same terms, the value for `Cc1nnc(-c2cccc(-c3ccc(C(=O)NCC4CC4)cc3)c2)o1` was 5%; that for `Cc1cc(O)cc(C)c1/C=C/c1cncc(C(N)=O)c1` was 3.94%. With `FC(F)(F)CNc1nccc(-c2cnn3ncccc23)n1`, the inhibition is 1.04%. Take `NC(=O)c1ccc2c(-c3ccnc(NCCCO)n3)c(-c3ccc(F)cc3)nn2c1`: the inhibition is 6.62%.

Turning to `COc1ccc2ncn(-c3cc(O[C@H](C)c4ccccc4C(F)(F)F)c(C(N)=O)s3)c2c1`, the inhibition was 2.46%. The same measure, in the same setting: the value for `COc1cc(Nc2ncc(-c3ccccc3)o2)cc(OC)c1` was 8.14%; that for `Fc1ccc(Nc2nccc(-c3c(-c4ccc(C(F)(F)F)cc4)nn4ncccc34)n2)cc1F` was 5.34%. On to `COc1cc(N2CCN(C(C)C)CC2)ccc1Nc1nc(Nc2cccc(F)c2C(=O)O)c2cc[nH]c2n1`, for which the inhibition is 4.5%.

`CC1(C)CC(n2cnc(-c3ccc(F)cc3)c2-c2ccnc(N)n2)CC(C)(C)N1`: the inhibition was 1.42%. `COc1cccc(Nc2nccc(-c3cnn4ncccc34)n2)c1` returned an inhibition of 2.74%. With `COc1ccc(-c2nn3ncccc3c2-c2ccnc(Nc3ccc(F)c(F)c3)n2)cc1`, the inhibition was determined as 9.34%.

In the case of `CNC(=O)c1cncc(/C=C/c2ccccc2C)c1`, the inhibition worked out at 2.57%. For `Cn1c(-c2nonc2N)nc2cnccc21`, the inhibition turned out to be 3.98%. The same measure, in the same setting: then `Nc1ncnc2occ(-c3ccc(NC(=O)Nc4cc(C(F)(F)F)ccc4F)cc3)c12`, with 79.2% and 72.6%; and `CCOc1ccc2c(-c3ccnc(Nc4cc(OC)cc(C(F)(F)F)c4)n3)cnn2n1`, with 2.94%; and `O=C1Nc2ccccc2/C1=C1\CCc2cc(O)ccc21`, with 25.8%. In turn, `O=C(O[C@H]1CN[C@H](C#Cc2cc3ncnc(Nc4ccc5c(ccn5Cc5cc(F)ccc5F)c4)c3s2)C1)N1CCOCC1` had an inhibition of 1.9%. Same read-out and setting: then `CS(=O)(=O)CCNCc1ccc(-c2ccc3ncnc(Nc4ccc(OCc5cccc(C(F)(F)F)c5)cc4)c3c2)o1`, with 5.55%; and `N#Cc1cccc(Nc2ncc(-c3ccccc3)o2)c1`, with 0.39%; and `N#Cc1ccc2c(-c3ccnc(NC4CC4)n3)c(-c3ccc(F)cc3)nn2c1`, with 4.65%. For the compound `CNC(=O)c1sc(-n2cnc3cc(OC)c(OC)cc32)cc1OCc1ccccc1C(F)(F)F`, the inhibition is 8.02%.

By inhibition is commonly meant how much of the control response was suppressed.

The values above are taken from ChEMBL document CHEMBL1961873, “Compounds: GSK PKIS; Assays: Nanosyn kinase panel” (2012).
